Source: PubChem BioAssay AID1527 (The Scripps Research Institute Molecular Screening Center, 2009)
Out of some 290,000 compounds screened, about 2,600 (0.9%) were called active. For the sample, actives were picked, then their nearest neighbours and some compounds at random. Unmarked numbers belong to inactive results.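 How the source made its calls: active means inhibition above the mean of all tested compounds plus 3 SD, cutoff set per screening run (cut at about 7.5% in these data); inactive means the rest.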

system: VIM-2 metallo-beta-lactamase (Pseudomonas aeruginosa); experiment: VIM-2 metallo-beta-lactamase inhibitors, primary screen, biochemical, epi-absorbance readout, Pseudomonas aeruginosa enzyme (AID 1527); conditions: purified VIM-2, nitrocefin hydrolysis, epi-absorbance fluorescence; at 5.6 µM; hits give high values;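 further: red hydrolysis product quenches plate fluorescence so inhibitors raise well fluorescence; 0% = enzyme with DMSO and 100% = DMSO without enzyme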

How did the inhibition turn out when Cc1ccc(Nc2c3c(nc4ccccc24)CCC3)cc1 was run?
The inhibition was 5.26%.

Which inhibition does the source give for Cc1cc([N+](=O)[O-])c(-c2ccc(/C=N/n3cnnc3)o2)cc1Cl here?
Its inhibition is 40.1% (active).

Which inhibition does the source give for COc1cc(NS(=O)(=O)c2ccc(NC(=O)c3ccc([N+](=O)[O-])cc3)cc2)ncn1 here?
Its inhibition is -1.86%.

Which inhibition does the source give for C[C@@H](Nc1nc(-c2ccccc2)nc2c1oc1ccccc12)C(=O)O here?
Its inhibition is -1.13%.

For CSc1nc2ccccc2c(=O)n1Cc1ccc(F)cc1, which inhibition is on record?
Its inhibition is -1.75%.

COc1ccccc1CNC(=O)C1CCN(C(=O)[C@@H]2Cc3ccccc3CN2)CC1 was tested. Which inhibition did it give?
The inhibition was -1%.

For COc1cc(/C=N/NC(=O)Cc2ccccc2)cc(OC)c1OC, which inhibition is on record?
The inhibition was -1.77%.

How did the inhibition turn out when COc1ccc(CNC(=O)c2cc(C(=O)C3CC3)c[nH]2)cc1 was run?
The inhibition was -2.31%.

Which inhibition does the source give for CC1CCCCC1NC(=O)CCS(=O)(=O)c1ccc2c(c1)NC(=O)CO2 (configuration not stated) here?
The inhibition was -1.17%.

Which inhibition does the source give for Cn1c(=O)cc(OCCCC(=O)N2CCN(c3ccccn3)CC2)c2ccccc21 here?
Its inhibition is -0.05%.

Which inhibition does the source give for Cc1ccc(S(=O)(=O)N(CC(=O)NCCSC2CCCCC2)c2ccccc2F)cc1 here?
The inhibition was -2.1%.

Which inhibition does the source give for CCc1nn(CC(=O)N2CCN(CC)CC2)c(=O)c2cccn12 here?
Its inhibition is -0.45%.

How did the inhibition turn out when Cc1nn(C)cc1N1C(=O)c2cccc3c(N)ccc(c23)C1=O was run?
Its inhibition is 21.7% (active).

With O=C(NC1CC1)c1ccc2c(c1)NC(=O)c1ccccc1S2 as the molecule, how does the inhibition read?
Its inhibition is 1.27%.

With Cc1nc(/N=C(\N)NC(=O)NC2CCCCC2)nc2ccccc12 as the molecule, how does the inhibition read?
Its inhibition is -2.89%.

With Clc1ccc(C2=CSC3=Nc4cccc5cccc(c45)N23)cc1 as the molecule, how does the inhibition read?
Its inhibition is 1.95%.

Which inhibition does the source give for CCC(=O)N1c2ccc(S(=O)(=O)NCc3ccco3)cc2CC1C (configuration not stated) here?
Its inhibition is -0.12%.

With Cc1nnc(SCC(=O)Nc2cccc(N)c2)n1-c1ccccc1 as the molecule, how does the inhibition read?
The inhibition was -2.64%.

CCc1nc(Nc2ccc(NC(C)=O)cc2)c2oc3ccccc3c2n1 was tested. Which inhibition did it give?
The inhibition was 9.84% (active).

CC(C(=O)NC1CCCCC1)N1C(=O)c2cccc3cccc1c23 (configuration not stated) was tested. Which inhibition did it give?
Its inhibition is 0.01%.

Which inhibition does the source give for CCOC(=O)c1ccc2c(c1)nc(C)n2CC here?
The inhibition was -4.24%.

How did the inhibition turn out when O=c1[nH]c2c(c(=O)n1Cc1ccccc1)CCC2 was run?
Its inhibition is -3.01%.

For CN(C)CCCN(C(=O)c1ccc(S(=O)(=O)N2CCCc3ccccc32)cc1)c1nc2ccc(F)cc2s1, which inhibition is on record?
Its inhibition is -1.07%.

How did the inhibition turn out when O=C(N/N=C/c1ccc(Cl)c(Cl)c1)c1ccc2nc[nH]c2c1 was run?
The inhibition was -1.16%.

How did the inhibition turn out when CC(NC(=O)C1CCCN(S(=O)(=O)c2ccc(-n3cnnn3)cc2)C1)c1ccc(F)cc1 (configuration not stated) was run?
Its inhibition is 1.19%.

Cc1cc(OCC(=O)Nc2c(C)n(C)n(-c3ccccc3)c2=O)ccc1[N+](=O)[O-] was tested. Which inhibition did it give?
Its inhibition is -4.47%.

Cc1cccc(CS(=O)(=O)c2ncc(Cl)c(C(=O)Nc3ccc(F)cc3)n2)c1 was tested. Which inhibition did it give?
The inhibition was -3.25%.

Which inhibition does the source give for O=C(N/N=C/c1cccc([N+](=O)[O-])c1)C1CC(=O)N(c2ccc(Br)cc2)C1 (configuration not stated) here?
The inhibition was -1.97%.

For CCCc1[nH]nc2c1C(c1ccc(Br)s1)C(C#N)=C(N)O2 (configuration not stated), which inhibition is on record?
Its inhibition is 8.14% (active).

For COCCCC1CCN(C(=O)C2CCC(=O)N(C3CCCCCC3)C2)CC1 (configuration not stated), which inhibition is on record?
Its inhibition is -3.17%.

How did the inhibition turn out when CCNC(=O)c1c(O)c2cccc3c2n(c1=O)CC3 was run?
The inhibition was 1.77%.

With CCCn1c(SCC(=O)c2ccc3c(c2)OCCO3)nnc1C(C)C as the molecule, how does the inhibition read?
The inhibition was 9.77% (active).

Cc1cccc(OCC(=O)NCC(=O)N/N=C/c2ccc(N(C)C)cc2)c1 was tested. Which inhibition did it give?
Its inhibition is 0.77%.

How did the inhibition turn out when COc1ccccc1CCNS(=O)(=O)c1cc2c3c(c1)C(C)C(=O)N3CCC2 (configuration not stated) was run?
The inhibition was 1.4%.

For Cc1cccc2c(=O)n3c(nc12)CCCCC3, which inhibition is on record?
Its inhibition is -3.47%.

How did the inhibition turn out when Cc1ccc2cc(/C=N/NC(=O)[C@@H]3CCCN3)c(Cl)nc2c1 was run?
The inhibition was 10.3% (active).

For COc1ccc(C(=O)Nc2ccc(C3(C#N)CCCC3)cc2)cc1OC, which inhibition is on record?
Its inhibition is -1.46%.

How did the inhibition turn out when CCCCn1c(N)c(N(CC)C(=O)c2ccccc2C(F)(F)F)c(=O)[nH]c1=O was run?
The inhibition was -0.36%.

With CCn1cc(CN2CCC(C(=O)Nc3cccc(-c4cccc(Cl)c4)c3)CC2)c(C)n1 as the molecule, how does the inhibition read?
Its inhibition is -1.75%.

How did the inhibition turn out when CN(C)c1cc(-c2ccc(F)cc2)oc(=O)c1Cl was run?
Its inhibition is -0.81%.

COc1ccc(CNc2ccc3c(c2)CCC3)cc1OC was tested. Which inhibition did it give?
Its inhibition is -1.76%.

With COC(=O)c1ccc(-c2noc(CN(Cc3ccccn3)CC3CCCO3)n2)cc1 (configuration not stated) as the molecule, how does the inhibition read?
The inhibition was 19.8% (active).

Which inhibition does the source give for O=C(COc1ccc(-n2cnnn2)cc1)Nc1ccccc1Cl here?
The inhibition was 0.31%.

For COc1ccc(C(=O)N/N=c2\oc3ccccc3cc2C(N)=O)cc1, which inhibition is on record?
Its inhibition is -2.23%.

For N#Cc1ccc(S(=O)(=O)NCC(=O)OCC(=O)NCCc2ccccc2)cc1, which inhibition is on record?
The inhibition was -2%.

How did the inhibition turn out when Fc1ccc(-c2ccc(-c3nn4c(-c5ccco5)nnc4s3)o2)cc1 was run?
Its inhibition is -1.72%.

Which inhibition does the source give for COc1ccccc1NC(=O)CCN1CCN(c2ccc(Cl)cc2)CC1 here?
The inhibition was 0.08%.

Which inhibition does the source give for CC(C)(C)NC(=O)CSC(=Nc1ccccc1F)NC#N here?
The inhibition was -1.17%.

Which inhibition does the source give for COC(=O)c1ccccc1NC(=S)NC(=O)c1ccccc1F here?
The inhibition was -1.44%.

With CCC1CCCCN1CCCNC(=O)C1CCC(Cn2c(=O)[nH]c3ccccc3c2=O)CC1 (configuration not stated) as the molecule, how does the inhibition read?
The inhibition was -4.77%.

Which inhibition does the source give for Cc1cccn2c(=O)c(C=O)c(Nc3ccc(S(N)(=O)=O)cc3)nc12 here?
The inhibition was 19.5% (active).

Which inhibition does the source give for COc1cc(OC)c(NS(=O)(=O)c2cn(C)cn2)cc1Cl here?
The inhibition was -2.52%.

CCSc1nc2sc3c(c2c(=O)[nH]1)CC(C)(C)OC3 was tested. Which inhibition did it give?
Its inhibition is 0.86%.

CC(Nc1nc(N2CCCC2)nc2ccccc12)c1ccccc1 (configuration not stated) was tested. Which inhibition did it give?
Its inhibition is 10.3% (active).

For O=C(O)CS/C(=C\c1ccc(F)cc1)c1nc2ccccc2s1, which inhibition is on record?
The inhibition was 2.23%.

How did the inhibition turn out when O=C(NC(=S)Nc1ccccc1C(=O)O)c1ccc(-c2ccc(Br)cc2)o1 was run?
Its inhibition is 19.4% (active).

CC(C)(C)CC(=O)Nc1nnc(SCC(=O)NCc2cccs2)s1 was tested. Which inhibition did it give?
The inhibition was 20.2% (active).

With C/C(=N\NC(=O)C1(C)CC1(Br)Br)c1ccc(C)cc1C (configuration not stated) as the molecule, how does the inhibition read?
The inhibition was -0.97%.

Which inhibition does the source give for CC(C)c1cc(NCc2ccccn2)n2c(nc3ccccc32)c1C#N here?
The inhibition was 3.25%.

How did the inhibition turn out when CN1CCN(c2ccc(NC(=O)c3ccccc3)cc2)CC1 was run?
Its inhibition is 5.59%.

Which inhibition does the source give for Cc1cccn2c(=O)c3cc(C(=O)NCC4CCCO4)c(=N)n(Cc4ccc(F)cc4)c3nc12 (configuration not stated) here?
Its inhibition is 5.79%.

With CCN(CC)c1ccc2cc(C(N)=O)/c(=N\NC(=O)c3ccncc3)oc2c1 as the molecule, how does the inhibition read?
Its inhibition is 17.2% (active).

For CCCCn1c(-c2cccc(C)c2)nc2cc3[nH]c(=O)c(C(C)C)nc3cc21, which inhibition is on record?
Its inhibition is -2.3%.

How did the inhibition turn out when CC(Nc1nc(N2CCN(CCO)CC2)nc2ccccc12)c1ccccc1 (configuration not stated) was run?
Its inhibition is -0.41%.

With Cc1ccc(-n2c(C)cc(C(=O)CSc3nnc4ccccn34)c2C)cc1 as the molecule, how does the inhibition read?
Its inhibition is 1.89%.

Which inhibition does the source give for CC(C)c1ccc2oc(=O)cc(CN3CCN(Cc4ccccc4)CC3)c2c1 here?
The inhibition was -0.17%.

COc1ccccc1NC(=O)C1CCN(C(=O)c2ccc(C(C)(C)C)cc2)CC1 was tested. Which inhibition did it give?
The inhibition was -0.92%.

How did the inhibition turn out when CNC(=O)c1ccsc1NC(=O)c1ccc(S(=O)(=O)N2CCOCC2)cc1 was run?
The inhibition was 18.2% (active).

Which inhibition does the source give for CCC1CCCCN1CCCNC(=O)Cn1nc(-c2ccccc2)ccc1=O (configuration not stated) here?
The inhibition was -1.79%.

Cc1c(C)c2ccc(OCC(=O)N3CCN(c4cccc(Cl)c4)CC3)cc2oc1=O was tested. Which inhibition did it give?
Its inhibition is -1.38%.

C/C(=N\Nc1ccc(S(N)(=O)=O)cc1[N+](=O)[O-])c1cccs1 was tested. Which inhibition did it give?
Its inhibition is 11.9% (active).

Nc1nnc2c(C(F)(F)F)nc3ccccc3n12 was tested. Which inhibition did it give?
Its inhibition is 14.8% (active).

For CC(C)n1c(COc2ccccc2)nc2ccccc21, which inhibition is on record?
Its inhibition is -2.15%.

Cn1c(=O)cc(OCCCC(=O)N2CCN(Cc3ccc4c(c3)OCO4)CC2)c2ccccc21 was tested. Which inhibition did it give?
The inhibition was 9.27% (active).

Which inhibition does the source give for Cc1c(C)c2c(OCC(=O)NCCCO)cc3c(c2oc1=O)CCC(C)(C)O3 here?
The inhibition was 1.34%.

How did the inhibition turn out when COc1ccc(-c2nn3c(-c4ccccc4)nnc3s2)cc1OC was run?
Its inhibition is 14.4% (active).

For COc1cccc(NC(=O)C(=O)c2cn(CC(=O)N3CCOCC3)c3ccccc23)c1, which inhibition is on record?
The inhibition was 1.81%.

Which inhibition does the source give for COc1cccc(/C=C2\Sc3ccc(C(=O)NCC4CCCO4)cc3N(C)C2=O)c1 (configuration not stated) here?
Its inhibition is 2.03%.

With CCC(=O)NCc1cc(-c2nn(C)c(=O)c3ccccc23)ccc1OC as the molecule, how does the inhibition read?
Its inhibition is 1.81%.

With Cn1c2ccccc2c(=O)c2c(O)cccc21 as the molecule, how does the inhibition read?
Its inhibition is 16.8% (active).

Which inhibition does the source give for COc1cccc(CN(C)CC2CCCN(CCc3ccc(Cl)cc3)C2)c1OC (configuration not stated) here?
Its inhibition is -0.31%.

How did the inhibition turn out when O=C1c2ccccc2C(=O)N1c1cccc2ccccc12 was run?
The inhibition was -0.93%.

Which inhibition does the source give for COc1ccc(NS(=O)(=O)c2cc3c(cc2C)N(C(C)=O)CCO3)cc1 here?
Its inhibition is -3.48%.

With Cc1ccc(NS(=O)(=O)c2cn(C)c(=O)n(C)c2=O)c(C)c1 as the molecule, how does the inhibition read?
Its inhibition is -0.4%.

For CCn1c(SCC(=O)Nc2ccc3c(c2)OCCO3)nnc1C(C)C, which inhibition is on record?
Its inhibition is -1.97%.

For CCOc1ccc2[nH]c(C(=O)N/N=C/c3cccc(OC)c3OC)cc2c1, which inhibition is on record?
The inhibition was -0.14%.

Which inhibition does the source give for CN1CCC(OC(=O)COc2ccc(Cl)cc2Cl)CC1 here?
Its inhibition is 4.57%.

For c1ccc(Nc2nc(N3CCOCC3)c3ccccc3n2)cc1, which inhibition is on record?
Its inhibition is -0.89%.

Which inhibition does the source give for Cn1c(=O)c2c(nc(N3CCOCC3)n2CCNC2=NCCC2)n(C)c1=O here?
Its inhibition is 16% (active).

O=C1Nc2cc(C(=O)N3CCC(N4CCCCC4)CC3)ccc2S/C1=C\c1ccccc1 was tested. Which inhibition did it give?
The inhibition was 27.9% (active).

CCC(c1nnnn1C(C)(C)C)N(Cc1cc2cccc(C)c2n2nnnc12)C1CCCC1 (configuration not stated) was tested. Which inhibition did it give?
The inhibition was -3.3%.

Which inhibition does the source give for CCC(CC)c1nnc(NS(=O)(=O)Cc2ccccc2)s1 here?
The inhibition was -1.98%.

For Cc1ccc(CNC(=O)C2CCCN2S(=O)(=O)c2ccc3c(c2)C(C)(C)C(=O)N3C)cc1 (configuration not stated), which inhibition is on record?
Its inhibition is -0.78%.

How did the inhibition turn out when CCCn1c(SCC(N)=O)nnc1C(C)C was run?
Its inhibition is -1.77%.

With Cc1ccccc1C(CC(=O)c1cccs1)C(C#N)C#N (configuration not stated) as the molecule, how does the inhibition read?
Its inhibition is -2.96%.

For COc1cc(NC(=O)C2=C(C)OCCS2)c(Cl)cc1C(=O)NCCN1CCN(C)CC1, which inhibition is on record?
Its inhibition is 25.9% (active).

How did the inhibition turn out when CCCc1cc(=O)oc2c(C)c(OCC(=O)N3CCC(C(=O)O)CC3)ccc12 was run?
The inhibition was -1.65%.
